Rtt109 Vps75: inhibitors of C. albicans Rtt109/Vps75 HAT, primary screen, biochemical, ThioGlo CoA-SH fluorescence, plate reader | purified Rtt109/Vps75, 4 h | inhibition, % at 34.9 µM | 330,000 compounds, 0.16% hits | AID 540336, 2011;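 active means inhibition of at least 50% in every replicate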
TLR9-MyD88 block: inhibitors of TLR9-MyD88 association in cells, primary screen, cell-based, CHO, BLA complementation, fluorescence. Toll-like receptor 9 (Homo sapiens) + Myeloid differentiation primary response protein …. CCF4 FRET ratio. inhibition, % at 4.98 µM. 340,000 compounds, 0.21% hits. AID 504734, 2011;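 active means inhibition above the mean over all tested compounds plus 3 SD, cut at about 21% in these data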
LANA-H2B inh: blockers of LANA interaction with H2A/H2B – biochemical, FP readout, HTS, primary screen | Protein LANA1 (Human herpesvirus 8 type P (isolate GK18)), Q9QR71 | cell-free LANA-H2A/H2B peptide, fluorescence polarization | inhibition, % (test concentration not listed) | 320,000 compounds, 0.6% hits | AID 2629, 2010; in the data active means inhibition mostly above about 10%, no sharp cut-off; inactive means mostly below about 6.7%
TLR4-MyD88 BLA: inhibitors of TLR4-MyD88 association in cells, primary screen, cell-based, HeLa CL3-4, BLA complementation, FRET ratio. Toll-like receptor 4 (Homo sapiens) + Myeloid differentiation primary response protein …. 200,000 compounds, 0.18% hits. inhibition, % at 8.4 µM. HeLa CL3-4 TLR4/MyD88 BLA complementation; in the data active means inhibition above about 25%
m5-HT2A agonist: mouse Htr2a agonists via beta-arrestin recruitment, primary screen, cell-based, luminescence. 5-hydroxytryptamine receptor 2A (Mus musculus), P35363. CHO-K1 mHTR2A beta-arrestin complementation; percent of 30 µM serotonin response. activation, % at 7.6 µM. 360,000 compounds, 0.66% hits;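 active means activation above a run cutoff, the mean activation of all tested compounds plus 3 SD, cut at about 14% in these data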
Target sequence (P35363 whole entry, looked up): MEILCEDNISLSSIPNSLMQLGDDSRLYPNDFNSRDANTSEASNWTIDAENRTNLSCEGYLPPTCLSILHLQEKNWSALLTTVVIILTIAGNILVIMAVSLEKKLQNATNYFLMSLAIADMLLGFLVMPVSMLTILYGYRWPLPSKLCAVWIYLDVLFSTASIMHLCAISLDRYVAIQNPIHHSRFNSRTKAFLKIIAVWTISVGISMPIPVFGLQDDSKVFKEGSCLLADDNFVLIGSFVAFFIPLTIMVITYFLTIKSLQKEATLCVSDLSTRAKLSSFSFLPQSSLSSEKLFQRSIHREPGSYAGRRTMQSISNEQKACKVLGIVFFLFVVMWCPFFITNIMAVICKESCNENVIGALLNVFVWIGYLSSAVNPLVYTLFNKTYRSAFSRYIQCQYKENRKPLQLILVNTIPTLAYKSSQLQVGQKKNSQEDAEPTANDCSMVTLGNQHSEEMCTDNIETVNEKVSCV
NOD2-RIPK2 inh: NOD2-RIPK2 binding disruptors in cells, primary screen, fluorescence, CHO cells, BLA complementation. Receptor-interacting serine/threonine-protein kinase 2 (Homo sapiens), O43353. CCF4 ratio. inhibition, % at 4.98 µM. 360,000 compounds, 0.38% hits; in the data active means inhibition above about 21%
MOR ag counter: OPRM1 agonists via beta-arrestin recruitment, confirmation, counter-screen for mouse HTR2A agonist project, cell-based, luminescence, single concentration | shares compounds with m5-HT2A agonist | U2OS OPRM1 beta-arrestin PathHunter; DMSO 0%, DAMGO 9.3 µM 100% | activation, % at 9.3 µM | 2,300 compounds, 5.3% hits | AID 624380, 2012;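 active means mean activation above the mean of DMSO-only wells plus 3 SD, cut at about 0.5% in these data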
m5-HT2A ag conf: mouse HTR2A agonists, beta-arrestin recruitment, confirmation, cell-based, luminescence, CHO-K1 PathHunter, triplicate; shares compounds with m5-HT2A agonist; DMSO 0%, 30 µM serotonin 100%; activation, % at 7.6 µM; 2,300 compounds, 19% hits; AID 624381, 2012;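 active means mean activation across triplicates above the hit threshold derived in the original primary screen, cut at about 15% in these data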
Large screens that a line does not name were inactive (follow-up assays come after a bar, where shown). This is a sample that favours compounds with a hit; in the whole collection about 1.8% have one here.

CCc1nc2c(OCc3cc(Cl)cc(Cl)c3)cccn2c1N(C)C(=O)c1ccccc1F	none (no result: Rtt109 Vps75, TLR9-MyD88 block, LANA-H2B inh, TLR4-MyD88 BLA)
COC(=O)C[C@H]1CC[C@@H](NS(=O)(=O)c2ccc(C)cc2)[C@@H](CO)O1	none (no result: Rtt109 Vps75, TLR9-MyD88 block, LANA-H2B inh, TLR4-MyD88 BLA)
COc1cccc(-c2nc(NC3CCCC3)c3ccccc3n2)c1O	m5-HT2A agonist 78 (no result: TLR4-MyD88 BLA) | MOR ag counter inactive | m5-HT2A ag conf 81
CCN1C(C#N)=C(C#N)N=C(C)CC1(C)C	m5-HT2A agonist 25 | MOR ag counter inactive | m5-HT2A ag conf inactive
CCOC(=O)[C@]12CCC=C1N(CCC1=CCCCC1)C(=O)[C@H](CC(=O)N1CCN(C(=O)c3ccco3)CC1)C2	none (no result: Rtt109 Vps75, TLR9-MyD88 block, LANA-H2B inh, TLR4-MyD88 BLA)
CCC(=O)N1c2ccc(S(=O)(=O)N3CCCCC3)cc2CC1C (stereo unspecified)	none (no result: TLR4-MyD88 BLA)
O=C1C2CC=CCC2C(=O)N1Nc1ccccc1 (stereo unspecified)	none
O=C(Nc1ccc(Oc2ccccc2)cc1)c1ccc2sc([C@H]3C[C@H](O)[C@@H](CO)O3)nc2c1	none (no result: Rtt109 Vps75, TLR9-MyD88 block, LANA-H2B inh, TLR4-MyD88 BLA)
Cc1cccc(C(=O)Nc2ccc(C(=O)c3ccncc3)cc2)c1	none (no result: Rtt109 Vps75, LANA-H2B inh, TLR4-MyD88 BLA)
O=C(COc1ccccc1Cl)N(Cc1cccs1)C1CCS(=O)(=O)C1 (stereo unspecified)	m5-HT2A agonist 20 (no result: TLR4-MyD88 BLA) | MOR ag counter inactive | m5-HT2A ag conf inactive
O=C(CN1CCc2ccccc21)NCc1ccc2c(c1)OCO2	none (no result: Rtt109 Vps75)
O=C(Nc1ccc(C(=O)O)cc1)/C(=C/c1ccc2c(c1)OCO2)NC(=O)c1cccc(Br)c1	m5-HT2A agonist 19 (no result: Rtt109 Vps75) | MOR ag counter inactive | m5-HT2A ag conf inactive
Cc1cn(CCOc2ccc(Cl)cc2)c(=O)[nH]c1=O	m5-HT2A agonist 16.8 (no result: TLR4-MyD88 BLA) | MOR ag counter inactive | m5-HT2A ag conf inactive
CCCNC(=O)C1(C)CCCN(Cc2ccc(-n3ccnc3)cc2)C1 (stereo unspecified)	none (no result: Rtt109 Vps75, TLR9-MyD88 block, LANA-H2B inh, TLR4-MyD88 BLA)
COc1ccc(C(=O)OCc2ccc(C)cc2)cc1S(=O)(=O)N1CCOCC1	m5-HT2A agonist 18 (no result: TLR4-MyD88 BLA) | MOR ag counter inactive | m5-HT2A ag conf inactive
CC(Oc1ccccc1)C(=O)NC1CCCCCCC1 (stereo unspecified)	none (no result: TLR4-MyD88 BLA)
CCOc1ccc(CCN2C(=O)C(=O)N([C@@H](Cc3ccccc3)CN3CCC[C@H]3CN3C(=O)C(=O)NC[C@@H]3Cc3ccccc3)C[C@@H]2Cc2ccc(O)cc2)cc1	none (no result: Rtt109 Vps75, TLR9-MyD88 block, LANA-H2B inh, TLR4-MyD88 BLA)
CC(C)Cc1nnc(NC(=O)c2cc(-c3ccncc3)nc3ccccc23)s1	m5-HT2A agonist 14.9 (no result: TLR4-MyD88 BLA) | MOR ag counter inactive | m5-HT2A ag conf inactive
Cc1ccsc1C(=O)N1CCCC(C)(C(=O)O)C1 (stereo unspecified)	m5-HT2A agonist 15 (no result: Rtt109 Vps75, TLR9-MyD88 block, LANA-H2B inh, TLR4-MyD88 BLA) | MOR ag counter inactive | m5-HT2A ag conf inactive
C=C(C)c1cccc(C(C)(C)NC(=O)Nc2ccc(C(C)=O)cc2)c1	none
COc1ccc(N2CCN(C(=O)COC(=O)Cc3cccc(OC)c3)CC2)cc1	none (no result: TLR4-MyD88 BLA)
CCC(=O)N1c2ccc(S(=O)(=O)N3CCCC3)cc2CC1C (stereo unspecified)	m5-HT2A agonist 15 (no result: TLR4-MyD88 BLA) | MOR ag counter inactive | m5-HT2A ag conf inactive
COc1ccc(OCC(=O)N2CCC3(CC2)CC(=O)c2ccccc2O3)cc1	none (no result: TLR4-MyD88 BLA)

Screening results: PubChem BioAssay, several laboratories
